Source: PubChem BioAssay
NR2F2 inh = inhibitors of human COUP-TFII (NR2F2); AID 686940; HEK293T NGFI-A luciferase reporter, luminescence; P24468; inhibition, % at 8.6 µM; 370,000 compounds, 0.7% hits;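 active = inhibition above a per-plate cutoff, mean inhibition of test wells between control levels plus 3 SD, cut at about 38% in these data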;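 also: cells cotransfected with COUP-TFII expression vector driving the NGFI-A reporter; 0% = median of COUP-TF2 test wells and 100% = reporter-only cells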
Target sequence (P24468 whole entry, looked up): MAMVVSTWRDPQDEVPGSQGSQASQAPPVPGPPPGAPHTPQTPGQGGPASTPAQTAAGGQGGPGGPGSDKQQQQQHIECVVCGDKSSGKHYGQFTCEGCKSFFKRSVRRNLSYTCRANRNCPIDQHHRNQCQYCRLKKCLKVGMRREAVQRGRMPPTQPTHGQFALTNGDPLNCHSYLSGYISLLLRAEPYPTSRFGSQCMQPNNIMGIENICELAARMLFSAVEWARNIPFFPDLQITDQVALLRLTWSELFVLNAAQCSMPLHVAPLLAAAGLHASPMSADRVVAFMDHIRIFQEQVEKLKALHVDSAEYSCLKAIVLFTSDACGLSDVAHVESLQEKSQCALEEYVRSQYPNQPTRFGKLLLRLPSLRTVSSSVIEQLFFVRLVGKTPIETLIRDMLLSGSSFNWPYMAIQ
NCOA1 inh = inhibits human SRC1 coactivator; Q15788; HEK293 GAL4-SRC1 luciferase reporter, luminescence; inhibition, % at 3.6 µM; 360,000 compounds, 0.12% hits; AID 588354;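 active = inhibition above the campaign mean plus 3 SD, with each screening campaign given its own cutoff, cut at about 60% in these data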;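 also: 0% = DMSO treated cells and 100% = gossypol at 36 µM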
Gli-Sufu antag = blocks Gli-Sufu signaling in a luciferase reporter; inhibition, % at 5 µM; 340,000 compounds, 0.74% hits; AID 588413; Sufu-KO-LIGHT fibroblasts, Gli luciferase reporter luminescence;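 active = inhibition above about 55%, limit read from the data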;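 also: 0% = DMSO-treated cells and 100% = wells with medium but no cells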
NCOA3 inh = inhibitors of human steroid receptor coactivator 3 (SRC3). Q9Y6Q9. HEK293 GAL4-SRC3 luciferase reporter, luminescence. inhibition, % at 3.6 µM. 360,000 compounds, 0.17% hits;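 active = inhibition above a per-campaign cutoff, the mean of all compounds plus 3 SD, cut at about 60% in these data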;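 also: 0% = DMSO-treated cells and 100% = gossypol-treated cells at 36 µM; higher means less SRC3-driven luciferase light from the GAL4 reporter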
NCOA2 inhibitor = human SRC2 (NCOA2) inhibition. Q15596. HEK293 GAL4-SRC2 luciferase reporter, luminescence. inhibition, % at 9 µM. 370,000 compounds, 0.17% hits;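 active = inhibition above the mean inhibition of all tested compounds plus 3 SD, set per campaign, cut at about 52% in these data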;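 also: 0% = DMSO treated cells and 100% = cells given Gossypol at 36 µM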
NR5A2 inv ag = suppresses constitutive activity of human LRH-1; inhibition, % at 3.6 µM; O00482; 360,000 compounds, 0.13% hits; HEK293T StAR-luciferase reporter, LRH-1 transfected, 24 h;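 active = inhibition above the mean inhibition of all tested compounds plus 3 SD, cut at about 73% in these data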;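 also: 0% = DMSO wells and 100% = reporter-only cells lacking LRH-1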
Gli antag conf = confirmation of Gli-SUFU pathway antagonists; shares compounds with Gli-Sufu antag; Sufu-KO-LIGHT cells, Gli luciferase reporter, luminescence; inhibition, % at 5 µM; 2,500 compounds, 40% hits;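 active = mean inhibition at 5 µM reaching about 45%, limit read from the data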;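 also: plate controls were DMSO-treated cells for no effect and wells lacking cells for full effect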
SufuKO cytotox = cytotoxic in Gli-SUFU antagonist counter-screen. shares compounds with Gli-Sufu antag. 2,500 compounds, 32% hits. Sufu-KO-LIGHT cells cytotoxicity, ATP luminescence. AID 651994. cytotoxicity, % at 5 µM;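 active = mean cytotoxicity at 5 µM above about 25%, limit read from the data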;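 also: cells exposed to compound overnight for roughly 16 to 18 hours; plate controls were DMSO wells with cells for no effect and medium without cells for full effect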
Wnt3a counter = counter-screen for Gli-SUFU antagonists: Wnt3a reporter inhibition; shares compounds with Gli-Sufu antag; Wnt-LIGHT cells, Wnt3a-driven luciferase reporter, luminescence; inhibition, % at 6.25 µM; 2,500 compounds, 20% hits;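 active = mean inhibition above about 25%, limit read from the data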
* = called active by the depositor; · = not tested or not shown. A selection: hits, their analogues and other compounds. The true share with any hit is near 1.3%.

SMILES	NR2F2 inh	NCOA1 inh	Gli-Sufu antag	NCOA3 inh	NCOA2 inhibitor	NR5A2 inv ag	Gli antag conf	SufuKO cytotox	Wnt3a counter
CC(SCc1ccccc1)C(=O)Nc1ccc(F)cc1 (centres undefined)	-0.1	-34.6	-4.4	12.0	0.9	-2.6	·	·	·
CCn1c(NCc2ccco2)nc2c1c(=O)n(C)c(=O)n2C	2.4	9.9	8.4	-6.9	-11.1	8.5	·	·	·
COC(=O)[C@]12C[C@H](CC(=O)NCc3cccs3)C(=O)N(Cc3cccc4ccccc34)C1=C[C@H](COCc1ccccc1)O[C@@H]2C	18.9	·	·	·	-1.8	·	·	·	·
Cc1cc(C)nc(NN2C(=O)/C(=C/c3ccc(O)cc3)SC2=S)n1	·	-52.7	55.5*	-15.8	·	-2.1	32.1	5.9	21.2
O=C(O)Cn1c(-c2ccccc2)nc2ccccc21	8.3	-52.6	95.8*	-13.1	-98.9	6.0	28.8	7.6	4.5
CCOc1ccc(Cl)cc1CNc1nnnn1C	-13.3	9.8	51.2	9.8	0.7	20.2	15.8	15.1	-1.4
Cc1ccccc1CN1CCCCC(NC(=O)c2ccccc2C)C1=O (centres undefined)	2.7	·	·	·	-8.2	·	·	·	·
COc1ccc(N(CC(=O)NCc2ccc(F)cc2)C(=O)CCC(=O)Nc2ccccn2)cc1	-16.3	-21.1	68.9*	11.8	-13.8	-5.8	15.8	22.0	-25.7
COc1ccc(OCC(=O)Nc2ccc3c(c2)nc(CCN2CCN(c4ccccn4)CC2)n3C)cc1	25.8	4.6	·	9.7	-12.9	2.3	·	·	·
Cc1cc(N/N=C/c2ccc(O)cc2O)nc(-n2nc(C)cc2C)n1	5.1	-8.4	87.9*	5.8	5.0	-11.2	59.6*	27.0*	-35.0
O=C(CCl)N1CCN2C(=O)c3ccccc3C12c1ccc(Cl)cc1 (centres undefined)	5.8	-11.8	3.0	-0.2	24.0	14.2	·	·	·
CCOc1ccc(-n2c(COc3ccc(C)cc3)nnc2SCC(=O)c2ccc3ccccc3c2)cc1	17.3	·	·	·	3.2	·	·	·	·
O=C(Cc1ccc(N2CCNC2=O)cc1)N1CCCC(Nc2cccc(F)c2)C1 (centres undefined)	7.3	-14.3	53.0	-22.4	-13.4	19.0	16.8	40.8*	-47.6
C[C@H]1COc2cc(Br)ccc2S(=O)(=O)N1Cc1cn(Cc2ccccc2)nn1	0.4	·	·	·	1.6	·	·	·	·
Cc1ccc(NCSc2ccc(Cl)cc2)cc1	-16.8	-57.1	-44.0	-67.8	-36.0	-97.5	·	·	·
O=C(CN1C(=O)c2ccccc2S1(=O)=O)c1ccccc1F	19.8	-21.6	59.6*	-42.9	8.0	-53.5	78.1*	20.1	89.4*
O=C(OCc1cn(Cc2ccc(Cl)cc2)nn1)N1CCCC1	-1.7	·	·	·	-22.4	·	·	·	·
CCSc1nsc(NC(=O)Nc2ccccc2F)n1	-43.8	-60.5	-37.8	-78.7	-42.4	-114.8	·	·	·
CN(CCOC(=O)CCCc1ccccc1)C1CN(Cc2cn(Cc3ccccc3F)nn2)S(=O)(=O)C1 (centres undefined)	-34.7	·	·	·	14.2	·	·	·	·
C/C(N)=C(/C#N)C(=O)COC(=O)c1ccncc1	7.9	0.5	95.1*	6.3	-8.7	18.4	8.1	21.6	-3.7
CCCC1CCC2(CC1)CCC2OC(=O)Nc1c(OC)cccc1OC (centres undefined)	9.6	·	·	·	·	·	·	·	·
COc1ccc(N(CC(=O)NCCC2=CCCCC2)S(=O)(=O)c2ccccc2)cc1	6.4	0.9	57.3*	1.0	-21.0	12.4	21.6	21.1	-22.7
CN(CC#Cc1ccccc1)C(N)=NC(=O)/C=C/c1ccccc1	0.4	·	·	·	1.6	·	·	·	·
Cc1ccccc1CNCc1ccc2c(c1)OCO2	19.6	-1.5	50.9	9.1	-2.8	0.4	26.7	3.9	0.6
CCN(CC)S(=O)(=O)c1ccc(N/N=C/c2ccc(O)cc2O)nc1	-39.9	45.8	57.7*	68.0*	31.3	40.0	69.6*	26.4*	78.7*
SMILES	NR2F2 inh	NCOA1 inh	Gli-Sufu antag	NCOA3 inh	NCOA2 inhibitor	NR5A2 inv ag	Gli antag conf	SufuKO cytotox	Wnt3a counter
CCOC(=O)C1=NN(C(=O)Nc2cccc(C(F)(F)F)c2)C2C(=O)N(c3cccc(C(F)(F)F)c3)C(=O)C12 (centres undefined)	1.7	0.5	70.5*	7.2	11.9	16.2	24.5	-9.1	6.8
Cc1ccc(-n2ncc(C(=O)Nc3cc(Cl)ccc3C)c2C2CCNCC2)cc1C	-8.9	-13.2	36.8	19.2	-6.7	3.0	·	·	·
CCNc1nc(CN2CCCCC2)nc2scc(-c3ccccc3)c12	32.4	3.2	69.2*	13.0	30.8	14.4	56.1*	17.7	-31.8
Cc1ccccc1COC(=O)CNC(=O)c1sc2ccccc2c1Cl	13.2	7.1	65.0*	6.7	-35.4	8.7	20.6	10.2	-0.5
Cc1noc(NS(=O)(=O)c2ccc(NC(=O)c3cnc4n(c3=O)CCS4)cc2)c1C	0.1	-18.8	95.4*	-9.7	-9.6	-2.2	15.1	4.0	-8.0
CCCCNC(=O)C[C@H]1C[C@@]2(C(=O)OC)C(=C[C@H](C(C)C)O[C@@H]2C2CC2)N(Cc2ccc3c(c2)OCO3)C1=O	2.0	·	·	·	-8.7	·	·	·	·
CCCCOCCCNC(=O)C[C@@H]1C(=O)N(CCc2ccc(Cl)cc2)C2=CCCC[C@]21C(=O)OCC	10.6	·	·	·	-7.7	·	·	·	·
CCCCCCCN1C2=NCCCN2c2ccccc21	-0.8	11.6	59.0*	34.2	19.0	22.2	41.0	4.0	16.4
Cc1ccc(-n2nnnc2SCC(=O)Nc2cccnc2Cl)cc1	21.6	-2.8	54.0	0.6	27.5	-1.8	29.3	8.1	-7.9
O=C(/C=C/c1ccco1)Nc1ccc(-c2nc3ccccc3[nH]2)cc1	14.0	-44.8	66.8*	-30.4	0.6	-66.3	54.5*	7.9	-21.7
CCOc1ccccc1CNc1nnnn1C	-9.7	6.6	·	-1.4	-7.1	0.7	·	·	·
Cn1nc(C(C)(C)C)cc1C(=O)N1CCCCC1c1cc(C(=O)NCc2ccccc2)no1 (centres undefined)	27.7	3.7	·	-8.2	7.7	11.2	·	·	·
C[C@H]1[C@@H](N(C)C)CC[C@@]23CCCN2C(=O)CCC[C@@H]13	-13.9	·	·	·	·	·	·	·	·
Cc1cccc(-n2ncc3c(NCc4cccnc4)ncnc32)c1	-26.9	-72.3	-62.3	-109.4	-58.0	-125.2	·	·	·
Cc1ccc(CN2CCN(Cc3ccc(-n4cccn4)cc3)CC2CCO)cc1 (centres undefined)	6.6	-1.7	26.2	20.4	12.9	2.2	·	·	·
